High-throughput results (PubChem BioAssay)
Mtb UGM inh – blocks M. tuberculosis UGM enzyme; purified UGM, fluorescence polarization probe displacement; inhibition, % at 10 µM; hit rate 0.06% among 320,000; AID 504406; in the data active = inhibition above about 10%, passing the limit was not always enough
Rv3671c protease – Rv3671c (M. tuberculosis) protease inhibition. P9WHR9. inhibition, % at 5.96 µM. hit rate 0.048% among 320,000; in the data active = inhibition above about 38%;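 note: extracellular domain of Rv3671c used as enzyme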
Mtb FBA inh – inhibits M. tuberculosis FBA enzyme; purified M. tuberculosis FBA, fluorescence read-out; hit rate 2.3% among 360,000; P9WQA3; inhibition, % at 1 µM; in the data active = inhibition above about 27%
Target sequence (P9WQA3 whole entry, looked up): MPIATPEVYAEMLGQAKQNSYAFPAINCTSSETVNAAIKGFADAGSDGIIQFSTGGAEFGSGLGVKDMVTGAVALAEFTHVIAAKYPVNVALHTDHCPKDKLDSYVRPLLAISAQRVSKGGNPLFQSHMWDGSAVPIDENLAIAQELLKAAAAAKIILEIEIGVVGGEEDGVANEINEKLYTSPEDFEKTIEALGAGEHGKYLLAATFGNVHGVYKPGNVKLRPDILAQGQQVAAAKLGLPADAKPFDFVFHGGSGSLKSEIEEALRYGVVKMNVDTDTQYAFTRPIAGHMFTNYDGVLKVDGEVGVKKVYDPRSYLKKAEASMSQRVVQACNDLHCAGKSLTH
GDH-TPI inh – inhibits GDH-TPI coupling enzymes, artifact for Mtb FBA screen; hit rate 1.2% among 360,000; GDH-TPI coupled enzyme counterscreen, NADH absorbance; AID 588335; inhibition, % at 4.8 µM; in the data active = inhibition above about 30%
A number is an active result; i = inactive; nt = no result shown; + = active, no number. A selection: hits, their analogues and other compounds. The true share with any hit is near 3.5%.

SMILES | Mtb UGM inh | Rv3671c protease | Mtb FBA inh | GDH-TPI inh
O=C(COC(=O)c1cncc(Br)c1)Nc1ccc(F)c(F)c1F | nt | nt | i | i
COc1cccc(/C=N/Nc2ncnc3scc(-c4ccccc4)c23)c1O | i | i | i | 32.3
CCOC(=O)c1ccc2nc(CCC(=O)N[C@H](C(=O)OC)C(C)C)c(=O)n(CC)c2c1 | i | i | i | i
Cc1ccsc1/C=N/Nc1nc2ccccc2[nH]1 | nt | nt | i | 32
COC(=O)N1c2ccccc2C=Cc2ccccc21 | i | i | i | i
COc1ccccc1C(=O)Nc1nnc(-c2ccco2)s1 | i | i | i | 33
CCCc1[nH]c(=O)c(C#N)c2c1CCCC2 | i | i | i | i
COc1ccc(-c2oc3ccccc3c2C(=O)OCc2ccc([N+](=O)[O-])cc2)cc1 | i | i | i | i
CC(=O)c1ccc(N2CCN(C(=O)C(=O)c3c(C)[nH]c4ccccc34)CC2)cc1 | i | i | i | 34
COc1ccccc1C(=O)NNC(=O)C1CCCO1 (centres undefined) | i | i | i | i
Cc1ccc2nc(-c3ccc(N4C(=NC(=O)CCC(=O)O)SC5CS(=O)(=O)CC54)cc3)sc2c1 (centres undefined) | i | i | 66.1 | i
Cn1cc(C(=O)C(=O)N2CCN(c3ccccc3)CC2)c2ccccc21 | i | i | i | i
CCOC(=O)CSc1nc2sc3c(c2c(=O)n1-c1ccc(OCC)cc1)CCN(C)C3 | i | i | i | i
O=C(N/N=C/c1ccco1)c1cc(-c2cccc(Br)c2)nc2ccccc12 | i | i | i | 41
CCOc1ccc(S(=O)(=O)N(CC)CC)cc1NC(=O)c1ccc(N2CCCC2=O)cc1 | i | i | i | i
CN(C)c1ccc(C2N(c3ccc(F)cc3)C(=O)C3CCCN32)cc1 (centres undefined) | i | i | i | 40
CCN(CC(=O)NC1CCS(=O)(=O)C1)C(C)C(=O)Nc1ccc(F)cc1 (centres undefined) | i | i | i | i
COc1ccc(OC(=O)N2C/C(=C/c3ccccc3)C(=O)/C(=C\c3ccccc3)C2)cc1 | nt | nt | i | i
NS(=O)(=O)c1ccc(N/N=C/C=C/c2ccccc2[N+](=O)[O-])cc1 | i | i | i | i
CC1=CS/C(=C(/C#N)C(=O)N2CCCCC2)N1c1ccccc1 | i | i | i | 45.3
COc1cccc(-c2cc(=O)[nH][nH]2)c1 | i | i | i | i
CS(=O)(=O)c1ccc2nc(NC(=O)c3ccc(=O)[nH]c3)sc2c1 | i | i | i | 83
S=c1[nH]nc(-c2ccccc2)n1/N=C/c1ccc(-c2ccccc2Cl)o1 | i | i | i | i
COC(=O)c1c(-c2ccc(OC)cc2)oc2ccccc12 | i | i | 134.3 | i
COc1cc(C#Cc2ccc3cc(CCO)oc(=O)c3c2)cc(OC)c1 | i | i | i | 36.2
SMILES | Mtb UGM inh | Rv3671c protease | Mtb FBA inh | GDH-TPI inh
C[C@@H](NCCCn1cnc2c(OCc3ccccc3)ncnc21)c1cccc2ccccc12 | nt | nt | i | i
CC(=O)Nc1ccc(NC(=O)[C@@H](NC(=O)N2C[C@H]3C[C@@H](C2)c2cccc(=O)n2C3)C(C)C)cc1 | i | i | i | i
CC(=O)Oc1ccccc1C(=O)NC(C)CCc1ccccc1 (centres undefined) | i | i | i | i
O=[N+]([O-])c1ccc2[nH]c(O)c(N=Nc3ccc(F)cc3)c2c1 | i | i | i | i
CC(=O)c1c(C)nc2ccccc2c1N | i | i | i | i
Cn1c(=O)c(=O)n(C)c2cc(N3CCOCC3)c(NS(=O)(=O)c3ccc(Br)cc3)cc21 | i | i | i | i
Cc1ccc(-c2ccc(/C=N\n3cnnc3)o2)c(Br)c1 | i | i | i | 45
NS(=O)(=O)c1ccc(N/N=C/c2ccc(C(=O)O)cc2)c([N+](=O)[O-])c1 | i | i | i | 67
CCN(C(=O)Cn1cnc2c1c(=O)n(C)c(=O)n2C)C1CCCCC1 | i | i | i | i
N#C/C(=C\c1cccs1)C(=O)NCc1ccco1 | i | i | i | i
CCc1cc(=O)oc2c(CNCc3ccc(OC)cc3OC)c(O)c(Cl)cc12 | i | i | + | i
CC1=CS/C(=C(/C#N)C(=O)N2CCOCC2)N1c1ccccc1 | i | i | i | 31.6
CC1CCN(CCCNC(=O)C2CCN(S(=O)(=O)N3CCC4(CC3)OCCO4)CC2)CC1 | i | i | i | i
COc1ccc([C@H]2CC(=O)C=C(/C=C/c3ccccc3)C2)cc1OC | i | i | i | 37.8
COc1ccc(-n2c(C)ccc2-c2ccccc2)cn1 | 58 | i | i | i
O=C1C=C(/C=C/c2ccccc2)C[C@@H](c2ccc(F)cc2)C1 | i | i | i | i
Cn1c(NC(=O)c2ccccc2NC(=O)C(C)(C)C)nc2ccccc21 | i | i | i | 34
CC1(C)CC(=O)C2=C(C1)Nc1ccccc1NC2c1ccc2c(c1)OCO2 (centres undefined) | i | i | i | 41
COc1ccc(-n2c(SCC(=O)Nc3nccs3)nc3sc4c(c3c2=O)CCN(C)C4)cc1 | i | i | i | 32
O=C1NC(c2ccc(Cl)c([N+](=O)[O-])c2)Nc2ccccc21 (centres undefined) | i | i | i | i
Nc1cc(S(=O)(=O)O)cc2ccc(S(=O)(=O)O)cc12 | nt | nt | 115 | i
CCN(CC(=O)NCc1ccccc1Cl)CC(=O)Nc1c(F)cccc1F | i | i | i | 44.2
O=C1c2cccc3c(N4CCCCC4)ccc(c23)C(=O)N1CCO | 30.3 | i | i | i
COc1cc2c(c(OC)c1OC)-c1ccc(OC)c(=O)cc1C(NC(C)=O)CC2 (centres undefined) | i | i | i | i
O=C(CCc1nc(-c2ccccc2Cl)no1)Nc1cccnc1 | i | i | i | i
SMILES | Mtb UGM inh | Rv3671c protease | Mtb FBA inh | GDH-TPI inh
COc1cc(C(=O)NCC(=O)N/N=C/c2ccc(-c3ccc([N+](=O)[O-])cc3)o2)cc(OC)c1OC | i | i | i | i
Cc1noc(C)c1S(=O)(=O)N(C)C[C@H]1Oc2ccc(NC(=O)CCC(F)(F)F)cc2C(=O)N([C@H](C)CO)C[C@@H]1C | i | i | i | i
CCOC(=O)c1sc(=S)n(C)c1NC(=O)c1ccccc1 | i | i | i | 35.8
COc1ccc2cc(/C(C)=N/NC(=O)c3cc(C)oc3C)ccc2c1 | nt | nt | 198 | i
Cc1ccc(CSc2nc3c(c(=O)[nH]2)C(c2ccncc2)C2=C(CCCC2=O)N3)cc1 (centres undefined) | i | i | i | i
Cc1cc(C)n2nc(C(=O)Nc3ccc4c(c3)CCC4)nc2n1 | i | i | i | i
Cn1ccc2c(-c3cccc(C=O)c3)cc3c(c21)C1CCC3O1 (centres undefined) | nt | nt | i | nt
COc1ccc(CN2CC[C@H]3C=CC[C@@H](C(=O)Nc4ccc(Cl)c(C(F)(F)F)c4)[C@H]3C2=O)cc1OC | i | i | i | i
NC(=S)N/N=C/c1c(O)ccc2ccccc12 | i | i | i | 32
Cc1ccc(C(=O)NCCn2c(N)c(C#N)c3nc4ccccc4nc32)cc1 | i | i | 161 | i
CCOC(=O)c1c(SC)[nH]c2c(Cl)cccc2c1=O | i | i | i | i
O=S(=O)(NCc1cccc(C(F)(F)F)c1)NCc1ccccc1F | i | i | i | i
CCC(=O)Nc1cccc(-c2nc3ccccc3o2)c1 | i | i | i | i
O=C(NN=Cc1ccc(F)c(F)c1)c1ccc(NS(=O)(=O)c2cccs2)cc1 | i | i | i | 46
